Reference: PMC7819943, “Rice protein-binding microarrays: a tool to detect cis-acting elements near promoter regions in rice”
In all, about 35,000 sequences were measured (“fluorescence intensity (a.u.)”: median about 10,000, highest 2% from about 52,000 on). The list comes from a sample in which the highest values are over-represented; it also holds similar and randomly drawn sequences.

Target: T1, OsWOX13 (Oryza sativa, UniProt Q5QMM3 1-267)
T1 sequence: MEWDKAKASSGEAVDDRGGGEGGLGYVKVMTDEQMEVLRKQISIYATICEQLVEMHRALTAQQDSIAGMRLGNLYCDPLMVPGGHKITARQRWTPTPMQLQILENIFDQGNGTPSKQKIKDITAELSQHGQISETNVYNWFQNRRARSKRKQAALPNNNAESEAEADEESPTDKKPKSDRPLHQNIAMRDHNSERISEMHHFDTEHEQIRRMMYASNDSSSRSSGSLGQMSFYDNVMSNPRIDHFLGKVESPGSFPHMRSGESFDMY
Experiment: protein-binding microarray (RPBM); PBS, 2% BSA, 51.3 ng/ul salmon testes DNA, 50 uM zinc acetate, 200 nM TF, 25 C, 1 h; high values mean tight binding
Conditions: protein: recombinant; tags: N-terminal polyhistidine and DsRed monomer fusion (pET32a); label: CyDye5-dUTP incorporated in the synthesized complementary strand; 3' TTTTT single-stranded linker to array surface; dsDNA, one strand shown
Method in brief: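 Polyhistidine-tagged DsRed fusions of transcription factors, joined at the N-terminus, were expressed in E. coli BL21-CodonPlus and isolated on Ni–NTA. They were incubated at 200 nM for 1 h at 25 °C on a custom Agilent array, double-stranded and BSA-blocked, in PBS with 2% BSA, salmon testes DNA and 50 µM zinc acetate. The binding signal is per-feature fluorescence intensity (arbitrary units) read on an Axon 4000B scanner after washing.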

Question: Which binding signal does the source give for “ATTTCTGATTGGTGAGATGGGTGATTCGGTAGGCCATTGGCGGAGTCACCTAGTGCAG” here?
Answer: Its binding signal is 40100 fluorescence intensity (a.u.).

Question: How did the binding signal turn out when “TACGCATTGATTAGTTTTGTCAGGTTAGTATAGAATTTAACGGAGTCACCTAGTGCAG” was run?
Answer: The binding signal was 14000 fluorescence intensity (a.u.).

Question: With “CTGGATGATTGGATTGATTATGGACAGATTTAAATTTGCTCGGAGTCACCTAGTGCAG” as the sequence, how does the binding signal read?
Answer: The binding signal was 65500 fluorescence intensity (a.u.).

Question: “AATGTGTTAGCGTTTAATTTGCGATTGGATTTGTTTCAGGCGGAGTCACCTAGTGCAG” was tested. Which binding signal did it give?
Answer: The binding signal was 3560 fluorescence intensity (a.u.).

Question: How did the binding signal turn out when “ATAACGAACGGATGAGATTGATCGCTACAATACTCTAGAGCGGAGTCACCTAGTGCAG” was run?
Answer: Its binding signal is 4050 fluorescence intensity (a.u.).

Question: Which binding signal does the source give for “TCCACTAATATTAACCAATAGACAGATATACTATCACAGTCGGAGTCACCTAGTGCAG” here?
Answer: Its binding signal is 10800 fluorescence intensity (a.u.).

Question: Which binding signal does the source give for “ATGTGCTAATGATGGATTAATTACGCTTAATAAATTCGTCCGGAGTCACCTAGTGCAG” here?
Answer: The binding signal was 28000 fluorescence intensity (a.u.).

Question: “CCATCTGCTGATAGATTTTCTATTGCCAAATCTTACACCTCGGAGTCACCTAGTGCAG” was tested. Which binding signal did it give?
Answer: The binding signal was 5710 fluorescence intensity (a.u.).

Question: Which binding signal does the source give for “TTTAGTAATTGGTAGAGCTCAAATTTCTAAATTTAACTTCCGGAGTCACCTAGTGCAG” here?
Answer: Its binding signal is 6730 fluorescence intensity (a.u.).

Question: With “TCATAATTGGATGGCATTGTACTGTGATTTGTTTGTGTTGCGGAGTCACCTAGTGCAG” as the sequence, how does the binding signal read?
Answer: The binding signal was 49200 fluorescence intensity (a.u.).

Question: With “GTAGGATTGGATGGATATAGGAGCCTGCCTTGCCTTCCTCCGGAGTCACCTAGTGCAG” as the sequence, how does the binding signal read?
Answer: The binding signal was 6030 fluorescence intensity (a.u.).

Question: Which binding signal does the source give for “AATTGAGACTTCGGTAAAACTTAAGGGACTAAATTAACTACGGAGTCACCTAGTGCAG” here?
Answer: The binding signal was 52700 fluorescence intensity (a.u.).

Question: Which binding signal does the source give for “GAAATTACATATGACAAATCCAGAATTTTGATGGAGTGGTCGGAGTCACCTAGTGCAG” here?
Answer: Its binding signal is 6770 fluorescence intensity (a.u.).

Question: How did the binding signal turn out when “ATTATTTGATTGTGGTTTAATTGTTGGTGCAACAGGGTTACGGAGTCACCTAGTGCAG” was run?
Answer: Its binding signal is 47900 fluorescence intensity (a.u.).

Question: Which binding signal does the source give for “TCTGATTGGTACATGCTCACCTGGTTGGCTGGTTCTTCAGCGGAGTCACCTAGTGCAG” here?
Answer: The binding signal was 53800 fluorescence intensity (a.u.).

Question: With “AATTGGCTTGGCTAATTAATTACTCCATTTGCGAACATGGCGGAGTCACCTAGTGCAG” as the sequence, how does the binding signal read?
Answer: Its binding signal is 4010 fluorescence intensity (a.u.).

Question: How did the binding signal turn out when “ATATTTGATTAGATCGGTAATGGATGGCTATAACGTATGCCGGAGTCACCTAGTGCAG” was run?
Answer: The binding signal was 58500 fluorescence intensity (a.u.).

Question: With “ATTAATTAAAATCGCGCCCAATTAATCATTTAATCCATCCCGGAGTCACCTAGTGCAG” as the sequence, how does the binding signal read?
Answer: Its binding signal is 40700 fluorescence intensity (a.u.).

Question: With “CATCTAATTTAAATTTAAATGTTTTAAAAGATAGAGACGTCGGAGTCACCTAGTGCAG” as the sequence, how does the binding signal read?
Answer: Its binding signal is 52400 fluorescence intensity (a.u.).

Question: Which binding signal does the source give for “TTCGAATCTCTGATTGGGAGTTCAGGTCAGAGACGTTCAGCGGAGTCACCTAGTGCAG” here?
Answer: Its binding signal is 14700 fluorescence intensity (a.u.).

Question: Which binding signal does the source give for “AGGTGATCATGCAAGGTAGTCAACAGTGTACTGCTAGTTACGGAGTCACCTAGTGCAG” here?
Answer: The binding signal was 53800 fluorescence intensity (a.u.).

Question: For “TTGTATTTGTTAATGGAATGCTGATTGGTGCACAGCAAACCGGAGTCACCTAGTGCAG”, which binding signal is on record?
Answer: Its binding signal is 29900 fluorescence intensity (a.u.).

Question: How did the binding signal turn out when “AGGTTGATTAACTGTTTCATGAATTTGGTATGTTTGCAGTCGGAGTCACCTAGTGCAG” was run?
Answer: Its binding signal is 53300 fluorescence intensity (a.u.).

Question: Which binding signal does the source give for “TTATGATTTCAAGGTTAATGCTGCAGTTTCAAACAAGTTACGGAGTCACCTAGTGCAG” here?
Answer: The binding signal was 3480 fluorescence intensity (a.u.).

Question: For “TGGCAATGATTTATACTTCAATCATAATTGTTTGCTTAGGCGGAGTCACCTAGTGCAG”, which binding signal is on record?
Answer: The binding signal was 24000 fluorescence intensity (a.u.).

Question: With “AGTTATTGACAGTGACTAATCTACCTAATCCGTAGATTAACGGAGTCACCTAGTGCAG” as the sequence, how does the binding signal read?
Answer: Its binding signal is 12500 fluorescence intensity (a.u.).

Question: Which binding signal does the source give for “TCAAATACTGCTGATTATACATACCCACATGTGTTGAATGCGGAGTCACCTAGTGCAG” here?
Answer: The binding signal was 3580 fluorescence intensity (a.u.).

Question: Which binding signal does the source give for “CCTGCACAATCACTGGCTGATGCATCTGCAATGTCACCAACGGAGTCACCTAGTGCAG” here?
Answer: Its binding signal is 4350 fluorescence intensity (a.u.).

Question: With “GAAAATGACCAAATTATGAAAACATCCAGGCAATGGATCTCGGAGTCACCTAGTGCAG” as the sequence, how does the binding signal read?
Answer: Its binding signal is 3240 fluorescence intensity (a.u.).

Question: Which binding signal does the source give for “TTTCGTGATAATTTTGTGTGCAATCACAACAATTTGAAATCGGAGTCACCTAGTGCAG” here?
Answer: Its binding signal is 6180 fluorescence intensity (a.u.).

Question: With “AATTTTGATAGGGTAGAATTGAAAATGTTTATTTGGATTGCGGAGTCACCTAGTGCAG” as the sequence, how does the binding signal read?
Answer: Its binding signal is 10500 fluorescence intensity (a.u.).

Question: “ACATAATTAGTTTATCTCTCCTCAAGCTGGTGCATCTCTCCGGAGTCACCTAGTGCAG” was tested. Which binding signal did it give?
Answer: Its binding signal is 31200 fluorescence intensity (a.u.).

Question: “TGCTAATGGACTTATTACTTTTGCTTGCTTTAATTTTGCCCGGAGTCACCTAGTGCAG” was tested. Which binding signal did it give?
Answer: The binding signal was 14600 fluorescence intensity (a.u.).

Question: For “CCTGATTGCGTGTTGATTTGACAATATGGTGCTACAGTAACGGAGTCACCTAGTGCAG”, which binding signal is on record?
Answer: The binding signal was 54300 fluorescence intensity (a.u.).

Question: For “CATAAATTAATTTGTTCACGTCACATTATATACAGTTGTACGGAGTCACCTAGTGCAG”, which binding signal is on record?
Answer: The binding signal was 55000 fluorescence intensity (a.u.).

Question: For “GAACTTTACCGAATTTGTAAATTAGATGTAAACTCATTTTCGGAGTCACCTAGTGCAG”, which binding signal is on record?
Answer: The binding signal was 3580 fluorescence intensity (a.u.).

Question: “ATATGATTATGTGATAATGTTTGAGAGTACAAACAAATGACGGAGTCACCTAGTGCAG” was tested. Which binding signal did it give?
Answer: Its binding signal is 19000 fluorescence intensity (a.u.).

Question: “CTTATGATTTTATTTAACCTGGTTTTGAAAGACAGGGGTTCGGAGTCACCTAGTGCAG” was tested. Which binding signal did it give?
Answer: The binding signal was 18100 fluorescence intensity (a.u.).

Question: With “TTTAATTGATTTTGTTTAGAATTTGAGGACATGATCCACGCGGAGTCACCTAGTGCAG” as the sequence, how does the binding signal read?
Answer: Its binding signal is 62900 fluorescence intensity (a.u.).

Question: Which binding signal does the source give for “AATTTGAAATTTCAAACTTAATTTTAACATTGATTTTGAGCGGAGTCACCTAGTGCAG” here?
Answer: Its binding signal is 6660 fluorescence intensity (a.u.).

Question: “CTTAATTAGCATGAAACACAAGTAGTATATGATTACACCACGGAGTCACCTAGTGCAG” was tested. Which binding signal did it give?
Answer: The binding signal was 33100 fluorescence intensity (a.u.).

Question: How did the binding signal turn out when “GTTACTGTGATTTGTTTCACGAAGCCCCATGTTTTGAGCCCGGAGTCACCTAGTGCAG” was run?
Answer: Its binding signal is 11700 fluorescence intensity (a.u.).
